Screens from PubChem BioAssay.
NALP1 yeast inh = NALP1 inhibition | inhibition, % at 10 µM | S. cerevisiae NALP1/ASC/caspase-1 growth, X-gal OD620, 72 h | AID 2071 | hit rate 0.61% among 280,000; in the data active = inhibition mostly above about 24%, no sharp cut-off; inactive = mostly below about 32%
Yeast superoxide = lowers age-related superoxide in aged yeast cells; superoxide response (% of plate mean), % at 10 µM; hit rate 0.18% among 330,000; S. cerevisiae aged cells, superoxide DHE fluorescence; active compounds read low;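 active = superoxide response under a set limit, about three screen SD below normal, cut at about 65% in these data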;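 note: yeast aged for seven days with compound at 30 °C before DHE staining; 100% = average MFI of all compound-treated wells on the plate with controls excluded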
UBC13 polyUb = inhibitors of human UBC13 polyubiquitin chain formation; P61088; TR-FRET; inhibition, % at 20 µM; hit rate 0.47% among 330,000; AID 485273; in the data active = inhibition above about 45%, passing the limit was not always enough
Target sequence (P61088 whole entry, looked up): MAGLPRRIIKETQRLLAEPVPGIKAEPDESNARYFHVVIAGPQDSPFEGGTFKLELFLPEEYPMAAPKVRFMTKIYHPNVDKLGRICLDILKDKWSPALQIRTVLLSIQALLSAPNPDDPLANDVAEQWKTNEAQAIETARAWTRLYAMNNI
NR3A LBD binder = modulators (binders) of human NR3A ligand-binding domain. NR3A LBD differential scanning fluorimetry, Tm shift; 0% = protein alone, 100% = glycine-bound protein. Tm shift relative to glycine control, % at 25 µM. hit rate 2.5% among 340,000. AID 1259313;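 active = melting temperature shift of at least 10% of the positive control shift, at one fixed dose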
dFosB activator = activators of mouse delta FosB homodimer; P13346; purified delta FosB, TAMRA-CDK5 oligo fluorescence polarization; percent of positive-control signal above neutral wells; activation, % at 25 µM; hit rate 0.99% among 340,000;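 active = mean activation above about 17%, with every replicate also reaching it, limit read from the data, passing the limit was not always enough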
Target sequence (P13346 whole entry, looked up): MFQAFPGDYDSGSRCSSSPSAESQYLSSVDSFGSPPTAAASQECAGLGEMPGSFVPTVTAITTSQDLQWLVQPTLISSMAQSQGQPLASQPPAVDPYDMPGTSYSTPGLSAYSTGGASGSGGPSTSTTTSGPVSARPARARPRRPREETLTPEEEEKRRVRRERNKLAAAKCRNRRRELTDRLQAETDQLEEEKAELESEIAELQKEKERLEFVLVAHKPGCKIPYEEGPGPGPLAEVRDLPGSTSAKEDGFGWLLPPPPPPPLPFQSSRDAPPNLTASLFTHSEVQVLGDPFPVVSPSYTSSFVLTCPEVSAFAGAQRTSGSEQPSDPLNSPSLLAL
Numbers without * were called inactive; i = inactive; · = no result shown. Rows were chosen to be rich in hits. Some 4.3% of all compounds tested hit in one or more screens of this group.

SMILES	NALP1 yeast inh	Yeast superoxide	UBC13 polyUb	NR3A LBD binder	dFosB activator
COc1cccc(NC(=O)N2CCCC2C(=O)NC23CC4CC(CC(C4)C2)C3)c1 (stereo not given)	10	107	4	-2	-1
O=C(OCCC12CC3CC(CC(C3)C1)C2)c1ccc(NCc2cc(O)ccc2O)cc1	·	·	·	27*	-10
COc1ccc(C(=O)NCCc2ccccc2)cc1[N+](=O)[O-]	4	102	-12	2	1
CCOC(=O)c1c(C)n2c3c(cc(C)cc13)CCC2	-3	94	0	-1	-14
CCOC(=O)[C@@H]1[C@H]2COc3ccccc3[C@H]2N2C(=O)N(c3cccc(Cl)c3)C(=O)[C@]12C	·	84	3	17*	-6
CC(C)(O)C#Cc1ccc(CN2CCCC(CNC(=O)c3ccco3)C2)cc1 (stereo not given)	22	96	-1	2	-11
O=C(Nc1ccc2c(c1)OCCO2)Nc1ccc2c(c1)OCO2	18	98	-6	-38	-5
COC(=O)Cn1nc(-c2ccccc2)c2ccccc21	103*	105	10	1	-6
COc1ccccc1Cn1c(/C=C/c2ccccc2)nc2ccccc21	16	101	15	11*	-1
CCC1CCC(N2CCN(c3cccc(OC)c3)CC2)CC1 (stereo not given)	27	79	3	1	-8
COc1ccc(NC(=O)c2ccc(NC(=O)CN3CCN(c4ccccc4)CC3)cc2)cc1	·	101	2	19*	-7
COc1ccc(NS(=O)(=O)c2cc(Br)cc3c2N(C(C)=O)CC3)cc1	29	105	-4	35*	-5
O=S(=O)(NCC(Nc1ccccc1)c1ccccc1)c1ccc(Cl)cc1 (stereo not given)	20	88	5	17*	-7
Oc1ccc(C=NNC(=S)Nc2ccc(F)cc2)c(O)c1	·	·	·	27*	0
Cc1ccc(C(=O)CSc2nc3ccccc3o2)cc1	-15	98	8	17*	1
CCOC(=O)c1sc(NC(=O)CSc2n[nH]c(-c3ccc(Cl)cc3Cl)n2)c(C#N)c1C	17	113	-19	33*	-6
CCc1cc(C(=O)Nc2cc(Cl)ccc2N2CCN(C)CC2)sc1C	·	84	11	11*	-2
CCOc1cccc(-c2c(C(=O)N/N=C/c3sccc3C)nnn2-c2nonc2N)c1	-18	95	-6	1	5
COc1ccc(CN(CCN(C)C)c2ccccn2)cc1	18	99	-3	-2	0
COc1cc(NC(=O)c2cc(C3CC3)on2)c(OC)cc1Cl	4	99	8	14*	1
O=C(CCn1c(=S)[nH]c2cc3c(cc2c1=O)OCO3)NCc1ccccc1Cl	25	79	10	0	35*
O=C(Nc1ccccc1)NC1CCCCCCC1	·	99	0	-2	·
O=C(Nc1ccc(Cl)cn1)c1cc2ccccc2o1	-1	102	-1	-6	-3
O=S(=O)(Nc1ccc(-n2cnnn2)cc1)c1cccs1	·	101	-5	-2	-4
CCN(CC(=O)NC1CCCC1)S(=O)(=O)c1ccc(Br)cc1	-7	104	-5	11*	-3
SMILES	NALP1 yeast inh	Yeast superoxide	UBC13 polyUb	NR3A LBD binder	dFosB activator
NC(=O)C1CCN(c2oc(-c3ccccc3F)nc2S(=O)(=O)c2ccc(Cl)cc2)CC1	-4	103	4	4	-6
COc1ccccc1C(=O)Nc1ccc2c(c1)C(=O)NC2=O	9	84	3	-2	11
O=C(COc1ccccc1)Nc1ccccc1C(=O)NC1CC1	·	103	6	3	7
COC(=O)/C(=N/Nc1ccccc1)N1CCCc2ccccc21	38	103	-2	7	-7
COc1cc2nc(N3CCN(c4cc(C)ccc4C)CC3)nc(N)c2cc1OC	37	106	43	-12	79*
Clc1ccc2[nH]c(-c3ccccc3)cc2c1	11	93	-1	20*	-3
O=C(Nc1ccc(Nc2ccccc2)cc1)c1cccc(F)c1	16	103	-17	29*	-6
CN(Cc1ccccc1)C(=O)c1cccc(NC(=O)Cc2ccc(NC(=O)C3CCN(C(=O)CCc4ccccc4)CC3)cc2)c1	·	·	·	17*	3
Oc1c(Br)cc(Br)cc1/C=N/NC(=S)N[C@H]1CC2C=CC1C2 (stereo not given in full)	9	98	-8	14*	-6
N#C/C(=C(/O)COC(=O)CSc1ccc2ccccc2c1)c1nc2ccccc2[nH]1	20	102	-8	20*	0
N#C/C(=C(/O)COC(=O)c1ccccc1O)c1nc2ccccc2s1	6	105	-14	13*	-9
O=C(NC1CCCC1)C(c1ccncc1)N(Cc1ccccc1)C(=O)c1ccc(-c2ccccc2)[nH]1 (stereo not given)	-12	104	0	-1	-13
CCOc1ccccc1CN1CCN(Cc2nc3c(s2)CCCC3)CC1CCO (stereo not given)	35*	96	-2	2	3
C/C(=N\NC(=O)CN1CCN(c2ccc(F)cc2)CC1)c1ccco1	·	112	-10	-1	-1
Cc1c(Br)c(O)c(Br)c2sc(=O)oc12	-11	104	-9	6	-11
COc1ccc(OC)c(NC(=O)C2CCN(S(=O)(=O)c3cccs3)CC2)c1	39*	105	2	1	-3
CC(C)C(C)NC(=O)Cn1cnc2c(oc3ccccc32)c1=O (stereo not given)	6	105	4	2	-10
O=[N+]([O-])c1ccc(O)c2ncccc12	158*	81	-62	-11	0
O=C(Nc1ccccc1)Nc1nnc(SCc2ccc(Cl)cc2)s1	33	91	-5	35*	3
COc1ccc(C(=O)NCCc2c[nH]c3ccccc23)cc1[N+](=O)[O-]	3	105	2	25*	0
CCn1c(C)cc(/C=C2/SC(=S)N(CC(=O)O)C2=O)c1C	-12	121	-60	0	-3
COc1ccccc1NC(=O)COc1ccc(/C=N/NC(=O)CSCc2cc(C)cc(C)c2)cc1	20	142	19	4	10
CN(C)S(=O)(=O)c1cc(NC(=O)COC(=O)CCSc2ccc(Cl)cc2)ccc1Cl	30	106	9	13*	-10
Cc1c(C(=O)N2CCCCC2C)sc2nc3n(c(=O)c12)CCC3 (stereo not given)	13	126	6	2	-9
Cc1onc(-c2ccccc2)c1C(=O)Nc1ccc(NC(=O)c2c(-c3ccccc3)noc2C)cc1	·	99	-2	0	-5
O=C(O)c1ccc2c(c1)C(=O)N(c1nccs1)C2=O	·	101	8	0	-4
O=[N+]([O-])c1ccc(NN=Cc2cc(Br)ccc2O)nc1	·	·	·	31*	10
Cc1ccc(-n2c(SCC(=O)Nc3ccc(Cl)cc3)nc(O)cc2=O)cc1	2	85	-12	-6	-6
Cc1ccc2c(C)c(C(=O)NCc3ccc(S(N)(=O)=O)cc3)oc2c1C	10	110	-2	-1	14
